Casp6 inh: human caspase-6 inhibitors, primary screen, biochemical, VEID-R110 fluorescence, single point, set 2; P55212; purified caspase-6, Z-VEID-R110 cleavage fluorescence; inhibition, % at 12.5 µM; 0.53% of 350,000 active;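 active = mean inhibition across replicates at least about 35%, with every replicate also reaching that limit, limit read from the data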
N-glyco inh: increase of ERlucT glycosylation luciferase signal, primary screen, N-linked glycosylation inhibitor project, D54 ERlucT cells, luminescence, set 2. AID 588692, 2011. 0.23% of 360,000 active. reporter increase, % at 12.5 µM. D54 ERlucT glycosylation luciferase reporter, 24 h; percent of 100 nM tunicamycin response;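 active = mean luciferase reporter signal, scaled so untreated is 0 and the glycosylation-blocking control 100, at or above a set limit in every replicate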;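 note: luciferase carries N-glycosylation sites so blocking glycosylation raises the light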
ALR inh: inhibitors of human ALR sulfhydryl oxidase, primary screen, biochemical, H2O2 detection, HRP-luminol luminescence, single point; AID 485317, 2010; purified ALR, DTT oxidation; 3.8% of 290,000 active; inhibition, % (no concentration beside the values);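 active = mean replicate inhibition above about 79%, with every replicate also reaching it, limit read from the data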
Target sequence (P55789 whole entry, looked up): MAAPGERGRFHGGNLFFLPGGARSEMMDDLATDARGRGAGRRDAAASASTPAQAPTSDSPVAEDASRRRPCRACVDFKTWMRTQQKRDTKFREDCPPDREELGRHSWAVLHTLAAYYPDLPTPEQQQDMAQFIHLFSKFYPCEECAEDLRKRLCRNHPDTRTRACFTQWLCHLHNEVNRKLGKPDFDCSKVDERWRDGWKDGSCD
CDK5 p35 inh: inhibitors of human CDK5/p35 kinase, primary screen, biochemical, single concentration | Cyclin-dependent kinase 5 (Homo sapiens) + Cyclin-dependent kinase 5 activator 1 (Homo … | Recombinant CDK5/p35, ADP-Glo luminescence, 60 min | inhibition, % at 10 µM | 0.01% of 330,000 active | AID 488839, 2010;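 active = highest replicate inhibition of at least 50% and at least 75% of replicates reaching 50%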
NSD2 inh: NSD2 histone methyltransferase inhibitors, primary screen, biochemical, AlphaScreen, single concentration, set 2; Histone-lysine N-methyltransferase NSD2 (Homo sapiens), O96028; NSD2 peptide methylation, 120 min; inhibition, % at 12.5 µM; 0.54% of 310,000 active; in the data active = inhibition above about 50%
Mot1-301 SUMO: yeast Mot1-301 growth rescue at high temperature, primary screen, SUMOylation pathway inhibitor project, S. cerevisiae, ATP luminescence, 38.5C; S. cerevisiae Mot1-301 growth rescue; percent above DMSO median, 100 means doubled; growth rescue, % at 18.8 µM; 1% of 320,000 active; AID 2716, 2010;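 active = every valid replicate shows activation above 250% relative to neutral control wells; inactive = the rest, any valid replicate at or below 250%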
A number is an active result. A selection: hits, their analogues and other compounds. The true share with any hit is near 3.9%.

What do the screens show for `Cn1c(SCC(=O)Nc2ccccc2C(F)(F)F)nc2c(c1=O)SCC2`?
Casp6 inh: inactive; N-glyco inh: inactive; ALR inh: inactive; CDK5 p35 inh: inactive; NSD2 inh: inactive; Mot1-301 SUMO: inactive

What do the screens show for `O=C(c1csc(Nc2ccccc2Cl)n1)N1CCCC1`?
N-glyco inh: inactive; ALR inh: 84; CDK5 p35 inh: inactive; NSD2 inh: inactive; Mot1-301 SUMO: inactive

What do the screens show for `O=C(NCC1COc2ccccc2O1)c1ccc(F)c(S(=O)(=O)N2CCOCC2)c1` (configuration not stated)?
Casp6 inh: 52; N-glyco inh: inactive; CDK5 p35 inh: inactive; NSD2 inh: inactive

What do the screens show for `CCN(CC(=O)Nc1c(F)cccc1F)C(=O)/C=C/c1ccc2ccccc2n1`?
Casp6 inh: 46.6; N-glyco inh: inactive; ALR inh: inactive; CDK5 p35 inh: inactive; NSD2 inh: inactive; Mot1-301 SUMO: inactive

How did Cc1ccc2nc(CSc3nc(C)ccc3C#N)[nH]c2c1 do in these assays?
Casp6 inh: inactive; N-glyco inh: inactive; ALR inh: inactive; CDK5 p35 inh: inactive; NSD2 inh: inactive; Mot1-301 SUMO: inactive

What do the screens show for `COc1ccc(-c2ccc3n(c2=O)C[C@H]2[C@H](CO)[C@@H](C(=O)NC4CCC4)N(S(C)(=O)=O)[C@@H]32)cc1`?
Casp6 inh: inactive

What do the screens show for `CC(C)NC(=O)N(C)C[C@H]1Oc2c(NS(=O)(=O)c3ccc(Cl)cc3)cccc2C(=O)N([C@H](C)CO)C[C@H]1C`?
Casp6 inh: inactive

What do the screens show for `CC(C)NC(=O)N(C)C[C@H]1Oc2ccc(NC(=O)Cc3ccccc3)cc2CC(=O)N([C@H](C)CO)C[C@H]1C`?
Casp6 inh: inactive

What do the screens show for `NC(=O)c1ccsc1N`?
ALR inh: 98; Mot1-301 SUMO: inactive

How did CN(CC(=O)N1CCN(c2ccccc2)CC1)S(=O)(=O)c1cnc[nH]1 do in these assays?
N-glyco inh: inactive; ALR inh: 98; CDK5 p35 inh: inactive; NSD2 inh: inactive; Mot1-301 SUMO: inactive

How did O=C(CSc1nccn1-c1cccc(Cl)c1)Nc1ccc2c(c1)OCCO2 do in these assays?
Casp6 inh: inactive; N-glyco inh: inactive; ALR inh: 99; CDK5 p35 inh: inactive; Mot1-301 SUMO: inactive

What do the screens show for `NNC(=O)CCc1nc2ccc(O)cc2[nH]1`?
Casp6 inh: inactive; N-glyco inh: inactive; ALR inh: 96; CDK5 p35 inh: inactive; NSD2 inh: inactive; Mot1-301 SUMO: inactive

Results for Cc1ccc(NC(=O)CCOc2ccccc2)cc1 ?
Casp6 inh: inactive; N-glyco inh: inactive; ALR inh: inactive; CDK5 p35 inh: inactive; NSD2 inh: inactive; Mot1-301 SUMO: inactive

How did Cc1cc(C)n2cc(CSc3nc4ccccc4[nH]3)nc2n1 do in these assays?
N-glyco inh: inactive; ALR inh: 99; NSD2 inh: inactive; Mot1-301 SUMO: inactive

What do the screens show for `O=C(CC(c1ccccc1)c1ccccc1O)NCc1ccccc1` (configuration not stated)?
Casp6 inh: inactive; N-glyco inh: inactive; ALR inh: inactive; CDK5 p35 inh: inactive; NSD2 inh: inactive; Mot1-301 SUMO: inactive

What do the screens show for `COc1cc(OC)c(NS(=O)(=O)c2c(C(=O)N3CCCCC3)c(C)n(C)c2C)cc1Cl`?
Casp6 inh: inactive; N-glyco inh: inactive; ALR inh: inactive; NSD2 inh: inactive; Mot1-301 SUMO: inactive

What do the screens show for `O=C(CCCNc1ccccc1)N/N=C/c1cccs1`?
Casp6 inh: inactive; N-glyco inh: inactive; ALR inh: 98; CDK5 p35 inh: inactive; NSD2 inh: inactive; Mot1-301 SUMO: inactive

What do the screens show for `CN1C(=O)c2cc(NC(=O)c3ccc(F)cc3)ccc2OC[C@H]2O[C@H](CC(=O)NCC3CC3)CC[C@@H]21`?
Casp6 inh: inactive
